Data: PubChem BioAssay (Tox21)
Inconclusive results are not listed. The source made the active and inactive calls. The call rests on the fitted dose curve; in most records, active means well fitted inhibition curve with a large enough effect in the signal ratio in the repeat runs, with a control signal flat; inconclusive means weak or mixed curves, or effect the other way; inactive means flat fitted curve, though single readings scatter; the % refers to the signal ratio.

target: D(2) dopamine receptor (Homo sapiens) (UniProt P14416); experiment: Dopamine D2 receptor (DRD2) small molecule antagonists, cell-based qHTS assay (AID 1963595); conditions: HEK293-DRD2 cAMP HTRF antagonist mode; series mostly up to 92.4 µM; activity change, negative = inhibition: at the top concentration
Source text: National Center for Advancing Translational Sciences [NCATS]
Division of Preclinical Innovation [DPI]
U.S. Environmental Protection Agency [EPA]
National Institutes of Environmental Health Sciences [NIEHS]
National Toxicology Program [NTP]
U.S. Food and Drug Administration [FDA]
DRD2 is the D2 subtype of the dopamine receptor, which is coupled to Gi subtype of G protein-coupled receptor. This G protein-coupled receptor inhibits adenylyl cyclase activity. The DRD2-HEK293 cell line stably expressing D2 dopamine receptor can be used for screening agonists and antagonists of interactions between D2 and its ligands. The Hek293-DRD2 cAMP assay is based on HTRF technology. It measures changes of cAMP accumulation in response to Gi coupled GPCR activation or inhibition.
Tox21 Assay Protocol Summary:
DRD2-Hek293 cells were dispensed at 600 cells/3uL/well in 1536-well white plates using a Multidrop Dispenser. After the assay plates were incubated at a 37 C/5% CO2 incubator for 24 h, 1 uL of Ro20-1724 at final concentration of 0.1 mM was transferred to the assay plate by a Flying Reagent Dispenser. Following Ro20-1724 addition, 23 nL of compound dissolved in DMSO, positive controls or DMSO only was added to the assay plates via Wako pintool station. The assay plates were incubated at room temperature for 10 min. Next, 1 uL of mixture of NKH477 (final concentration at 200 nM) and quinpirole (final concentration at 12 nM) was added into the plates. After the assay plates were incubated at room temperature for an additional 30 min, 2.5 ul/well of cAMP-d2 and 2.5 ul/well of anti-cAMP-cryptate were added respectively into the assay plates using a Flying Reagent Dispenser. The plates were incubated at room temperature for 1 h. The fluorescence intensity in the plates was measured at 340 nm excitation and 665 & 620 nm emission by an Envision plate reader.
On the % scale 0 is the no-effect control and ±100 the full control effect.

Chain of D(2) dopamine receptor (Homo sapiens) (P14416 whole entry, looked up): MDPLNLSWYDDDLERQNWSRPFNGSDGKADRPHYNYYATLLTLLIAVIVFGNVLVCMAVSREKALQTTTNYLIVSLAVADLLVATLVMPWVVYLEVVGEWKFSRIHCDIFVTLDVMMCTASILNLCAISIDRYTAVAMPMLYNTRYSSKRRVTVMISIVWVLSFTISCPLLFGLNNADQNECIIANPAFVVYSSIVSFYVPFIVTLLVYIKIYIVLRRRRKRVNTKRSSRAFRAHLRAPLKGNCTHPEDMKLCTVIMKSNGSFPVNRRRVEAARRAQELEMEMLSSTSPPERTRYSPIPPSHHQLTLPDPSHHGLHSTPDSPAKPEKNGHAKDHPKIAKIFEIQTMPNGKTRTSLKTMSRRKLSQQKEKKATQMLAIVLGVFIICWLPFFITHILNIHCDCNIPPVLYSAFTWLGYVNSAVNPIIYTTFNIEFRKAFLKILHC

Structure (SMILES)	activity change, negative = inhibition
CSCCCN=C=S	7.76% (inactive)
C#CC(C)(C)O	-7.79% (inactive)
COP(=O)(OC)O/C(C)=C/C(=O)N(C)C	-9.13% (inactive)
COc1ccc(OC)c(CC(C)N)c1 (stereo not given)	-8.48% (inactive)
Cc1cc(C)cc(OP(=O)(Oc2cc(C)cc(C)c2)Oc2cc(C)cc(C)c2)c1	8.45% (inactive)
OP(O)c1ccccc1	-4.59% (inactive)
CCNc1nc(NC(C)C(C)C)nc(SC)n1 (stereo not given)	-0.375% (inactive)
C[C@]12CC[C@H]3[C@@H](CCC4=CC(=O)CC[C@@]43C)[C@@H]1CC[C@@H]2O	-8.63% (inactive)
COP(=S)(OC)Oc1c(Cl)cc(C)cc1Cl	1.31% (inactive)
OC(Cn1cncn1)(c1ccc(F)cc1)c1ccccc1F (stereo not given)	3.01% (inactive)
Cc1cc(C)c(C2=C(OC(=O)CC(C)(C)C)C3(CCCC3)OC2=O)c(C)c1	0.407% (inactive)
CN(C)C1CCCCC1	2.47% (inactive)
Cc1nc(N(C)C)nc(OC(=O)N(C)C)c1C	4.84% (inactive)
CCN(CCO)CCn1c(Cc2ccccc2)nc2c1c(=O)n(C)c(=O)n2C	12.6% [at 42.5 µM] (inactive)
C=C(C)C(=O)OCCCCOC(=O)C(=C)C	0.0401% (inactive)
Cn1cc(C2=C(c3cn(C4CCN(Cc5ccccn5)CC4)c4ccccc34)C(=O)NC2=O)c2ccccc21	-8.21% [at 42.5 µM] (inactive)
COP(=S)(OC)Oc1ccc([N+](=O)[O-])c(C)c1	4.01% (inactive)
CC(Cl)(Cl)Cl	-0.296% (inactive)
Cc1cc(C(F)(C(F)(F)F)C(F)(F)F)ccc1NC(=O)c1cccc(I)c1C(=O)NC(C)(C)CS(C)(=O)=O	-9.24% [at 42.5 µM] (inactive)
BrCC(Br)(Br)Br	-0.0128% (inactive)

Structure (SMILES)	activity change, negative = inhibition
O=C(Cc1ccccc1)OCCc1ccccc1	0.0508% (inactive)
CC(C)(O)c1cnn2c(-c3ccc(F)c(-c4c(F)cccc4C#N)c3)cnc2n1	-13.6% (inactive)
CC[C@H](C)[C@H]1O[C@]2(C=C[C@@H]1C)C[C@@H]1C[C@@H](C/C=C(\C)[C@@H](O[C@H]3C[C@H](OC)[C@@H](O[C@H]4C[C@H](OC)[C@@H](O)[C@H](C)O4)[C@H](C)O3)[C@@H](C)/C=C/C=C3\CO[C@@H]4[C@H](O)C(C)=C[C@@H](C(=O)O1)[C@]34O)O2	-7.74% [at 42.5 µM] (inactive)
Nc1ccc([N+](=O)[O-])cc1Cl	3.22% (inactive)
Brc1ccccc1	-0.149% (inactive)
CCN(CC)CCc1c[nH]c2ccccc12	-20.5% (inactive)
CC#Cc1cc(C)nc(Nc2ccccc2)n1	-0.152% (inactive)
CCCC[N+](=O)[O-]	4.13% (inactive)
O=C(O)COc1ccc(Cl)cc1	-4.17% (inactive)
O=C(O)c1ccccc1C(=O)Nc1cccc2ccccc12	3.08% (inactive)
COCC(C)N(C(=O)CCl)c1c(C)csc1C (stereo not given)	3.4% (inactive)
COc1ccc(C(=O)c2c(C)n(CCN3CCOCC3)c3ccccc23)cc1	4.35% [at 42.5 µM] (inactive)
CC(C)N(C(=O)COc1nnc(C(F)(F)F)s1)c1ccc(F)cc1	-1.1% (inactive)
CCCCN(N=O)C(=N)N[N+](=O)[O-]	-0.236% (inactive)
C[CH2][Hg][N]1C(=O)C2C(C1=O)C1(Cl)C(Cl)=C(Cl)C2(Cl)C1(Cl)Cl (stereo not given)	2.84% [at 18.9 µM] (inactive)
[O-][Br+2]([O-])O	-0.825% [at 42.5 µM] (inactive)
CCCCCCCC(=O)Cl	-5.15% (inactive)
CNC(=O)CSP(=O)(OC)OC	-2.63% (inactive)
CCC1(c2ccccc2)C(=O)N(COC)C(=O)N(COC)C1=O	-3.44% [at 42.5 µM] (inactive)
Cc1cc(C)c(C(=O)P(=O)(C(=O)c2c(C)cc(C)cc2C)c2ccccc2)c(C)c1	-26.4% (inactive)
